Laboratory results: PubChem BioAssay AID1259309 (ICCB-Longwood Screening Facility, Harvard Medical School, 2017)
“And” between values parts separate entries of the source, which are not always exact repeats. Equal entries are not always repeated. The campaign covered roughly 330,000 compounds. About 1,800 (0.55%) were called active. Rule as the data show it: active = growth inhibition above about 68%; inactive = the rest. The full list was thinned out, with actives kept by preference.

Assay: growth inhibition of ugtP-null S. aureus, primary screen, RN4220 ugtP deletion, OD600 (AID 1259309);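 also: plate controls were untreated wells for no effect and antibiotic for full effect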
Conditions: 16 h, hits give high values

Structure (SMILES)	growth inhibition
Cn1cccc1CC(=O)NN=Cc1ccco1	-0.545% (inactive)
CCCc1c(C(=O)NN=Cc2ccncc2)nnn1-c1nonc1N	-1.92% (inactive)
Cc1ccc(C(=O)NCCN2C3=NCC(Cc4ccc(O)cc4)N3CC2Cc2ccc(O)cc2)cc1Br (stereo unspecified)	-5.82% (inactive)
COc1ccc(-c2nc(N)ncc2-c2ccc(Cl)cc2)c(O)c1	-8.46% (inactive)
CCN1/C(=C/c2ccc3ccc(C)cc3[n+]2CC)Sc2ccccc21	100% (active)
CC1CN(C(=S)Nc2ccccc2F)CC(C)O1 (stereo unspecified)	2.47% (inactive)
COc1ccc(-c2csc3ncnc(N4CCN(S(=O)(=O)c5ccccc5C#N)CC4)c23)cc1	95.8% (active)
COc1ccc(C(=O)/C=C/c2cccnc2)c(OC)c1	5.58% (inactive)
CCN(CC)CCCSc1nc2ccccc2s1	5.71% (inactive)
CN(Cc1c(C(=O)NN=Cc2cccc(F)c2)nnn1-c1nonc1N)c1ccccc1	0.685% (inactive)
O=C(COC(=O)c1ccc([N+](=O)[O-])cc1Cl)NC(=O)c1ccccc1	-1.26% (inactive)
COc1cc(CCCN2C(=O)C(=O)NCC2CC2CCCCC2)cc(OC)c1OC (stereo unspecified)	2.58% (inactive)
O=c1[nH]ncc(NN=Cc2cccnc2)c1Cl	8.44% (inactive)
CCCCC1CC1C(NC(=O)c1cccs1)c1ccc(C(F)(F)F)cc1 (stereo unspecified)	3.18% (inactive)
CN1CCN(c2nc(Nc3ccc(O)cc3)nc3ccccc23)CC1	-7.09% (inactive)
O=S(=O)(N=C(c1ccccc1Cl)N1CCOCC1)c1ccccc1	-1.9% (inactive)
CCOC(=O)NN=Cc1ccc(C)o1	3.13% (inactive)
Cc1ccccc1C(=O)ON=C(N)c1ccncc1	6.35% (inactive)
O=C(NN=Cc1ccncc1)c1cccc(NC(=O)c2ccc(Cl)cc2)c1	-6.73% (inactive)
CC(=NNC(=O)c1ccc(F)cc1)c1ccccn1	-8.87% (inactive)
C=C[C@]1(C)CC(OC(=O)CSCCN(CC)CC)[C@]2(C)C(C)CC[C@]3(CCC(=O)C32)C(C)C1O (stereo partly specified)	99.9% (active) and 100% (active)
O=C(O)CS/C(=C\c1ccc(F)cc1)c1nc2ccccc2s1	-0.309% (inactive)
O=C(CC(O)(C(F)(F)F)C(F)(F)F)Nc1ccc(Cl)c(Cl)c1	100% (active)

Structure (SMILES)	growth inhibition
COc1cc(NS(=O)(=O)c2ccc(NC(=O)c3ccc([N+](=O)[O-])cc3)cc2)ncn1	2.78% (inactive)
CNC(=S)NN=Cc1c(C(=O)OC)cnn1-c1ccc(F)cc1F	2.84% (inactive)
COC(=O)c1ccc(C23CC4(C2)C(CN(Cc2cccnc2)C4c2ccccc2)C3c2ccc(Cl)nc2)cc1 (stereo unspecified)	8.61% (inactive)
O=C(CCC(=O)Nc1ccc(F)cc1)NN=Cc1ccccc1	-1.26% (inactive)
Cc1cccc(CCN2C(Nc3ccccc3)=NCC2CC(C)C)c1 (stereo unspecified)	2.11% (inactive)
CCCCC(O)(CCCC)C(=O)NN=C(C)c1ccc(Cl)cc1	-3.08% (inactive)
Cc1nnc(SCC2=C(C(=O)O)N3C(=O)C(NC(=O)Cn4nc(C)c(Cl)c4C)C3SC2)s1 (stereo unspecified)	97.9% (active)
Cc1nnc(SCC(=O)NC2CCCC2)s1	-2.03% (inactive)
COC(=O)CC1c2cc(C(F)(F)F)ccc2S(=O)(=O)N1Cc1ccccc1OC (stereo unspecified)	4.2% (inactive)
Cc1ccc(C(=O)NCC(=O)NN=Cc2cccs2)cc1[N+](=O)[O-]	4.96% (inactive)
CC(=NNC(=O)CSc1nc2ccccc2o1)c1cccc(O)c1	1.7% (inactive)
Cc1ccc(OCC(=O)NN=Cc2ccc3c(c2)OCO3)cc1C	-11% (inactive)
O=C(O)C(c1ccccc1)N1C(=O)/C(=C\c2ccc(-c3cccc(Cl)c3)o2)SC1=S (stereo unspecified)	95.7% (active)
Cc1ccc(N2C(=O)C3N=NN(CC(=O)N4N=C(c5cccc6ccccc56)CC4c4ccccc4)C3C2=O)cc1 (stereo unspecified)	-14.5% (inactive)
Cc1ccc(C)c(NC(=O)c2cc(-c3cc(C)cc(C)c3O)n[nH]2)c1	99.5% (active)
COc1cccc(C=NNc2cc(-n3nc(C)cc3-c3ccccc3)ncn2)c1O	101% (active)
Cc1cc(C)n(C(=O)C(C#N)=NNc2cc(Cl)cc(Cl)c2)n1	99.7% (active)
CCOC1OC(C(=O)N2CCOCC2)=CC(c2ccc3c(c2)OCO3)C1CCCO (stereo unspecified)	2.32% (inactive)
OCCN(Cc1ccccc1)Cc1ccc(Cl)cc1	-6.5% (inactive)
O=C(CC1CC=CCC(Cc2ccc(F)cc2)C(=O)OCC(Cc2ccccc2)NC1=O)NC(CO)Cc1ccccc1 (stereo unspecified)	5.86% (inactive)
Cc1ccc(NC(=S)Nc2ccc(F)cc2)cc1	-2.35% (inactive)
CCC(=NOC(=O)c1cccc(C)c1)C(=O)c1cccs1	-0.652% (inactive)
C[C@]12CCC3c4ccc(OC(=O)c5ccccc5)cc4CCC3C1CCC2O (stereo partly specified)	19.4% (inactive)
